Measurements reported in ChEMBL document CHEMBL1961873, “Compounds: GSK PKIS; Assays: Nanosyn kinase panel” (2012).

Key:
[1] = target: Ribosomal protein S6 kinase alpha-3 (Homo sapiens) (UniProt P51812); details: at 0.1 µM
[2] = target: Ribosomal protein S6 kinase alpha-3 (Homo sapiens) (UniProt P51812); details: at 1 µM
[3] = target: Ribosomal protein S6 kinase alpha-2 (Homo sapiens) (UniProt Q15349); details: at 0.1 µM
[4] = target: Ribosomal protein S6 kinase alpha-2 (Homo sapiens) (UniProt Q15349); details: at 1 µM
[5] = target: Ribosomal protein S6 kinase alpha-6 (Homo sapiens) (UniProt Q9UK32); details: at 0.1 µM
[6] = target: Ribosomal protein S6 kinase alpha-6 (Homo sapiens) (UniProt Q9UK32); details: at 1 µM
[7] = target: Serine/threonine-protein kinase Sgk1 (Homo sapiens) (UniProt O00141); details: at 0.1 µM
[8] = target: Serine/threonine-protein kinase Sgk1 (Homo sapiens) (UniProt O00141); details: at 1 µM
[9] = target: Serine/threonine-protein kinase Sgk2 (Homo sapiens) (UniProt Q9HBY8); details: at 0.1 µM
[10] = target: Serine/threonine-protein kinase Sgk2 (Homo sapiens) (UniProt Q9HBY8); details: at 1 µM
[11] = target: Serine/threonine-protein kinase Sgk3 (Homo sapiens) (UniProt Q96BR1); details: at 0.1 µM
[12] = target: Serine/threonine-protein kinase Sgk3 (Homo sapiens) (UniProt Q96BR1); details: at 1 µM
[13] = target: 5'-AMP-activated protein kinase catalytic subunit alpha-1 (Homo sapiens) (UniProt Q13131); details: at 0.1 µM
[14] = target: 5'-AMP-activated protein kinase catalytic subunit alpha-1 (Homo sapiens) (UniProt Q13131); details: at 1 µM
[15] = target: 5'-AMP-activated protein kinase catalytic subunit alpha-2 (Homo sapiens) (UniProt P54646); details: at 0.1 µM
[16] = target: 5'-AMP-activated protein kinase catalytic subunit alpha-2 (Homo sapiens) (UniProt P54646); details: at 1 µM
[17] = target: NUAK family SNF1-like kinase 1 (Homo sapiens) (UniProt O60285); details: at 0.1 µM
[18] = target: NUAK family SNF1-like kinase 1 (Homo sapiens) (UniProt O60285); details: at 1 µM
[19] = target: Serine/threonine-protein kinase BRSK1 (Homo sapiens) (UniProt Q8TDC3); details: at 0.1 µM
[20] = target: Serine/threonine-protein kinase BRSK1 (Homo sapiens) (UniProt Q8TDC3); details: at 1 µM
[21] = target: Serine/threonine-protein kinase BRSK2 (Homo sapiens) (UniProt Q8IWQ3); details: at 0.1 µM
[22] = target: Serine/threonine-protein kinase BRSK2 (Homo sapiens) (UniProt Q8IWQ3); details: at 1 µM
[23] = target: Calcium/calmodulin-dependent protein kinase type 1D (Homo sapiens) (UniProt Q8IU85); details: at 0.1 µM
[24] = target: Calcium/calmodulin-dependent protein kinase type 1D (Homo sapiens) (UniProt Q8IU85); details: at 1 µM
[25] = target: Calcium/calmodulin-dependent protein kinase type II subunit alpha (Homo sapiens) (UniProt Q9UQM7); details: at 0.1 µM
[26] = target: Calcium/calmodulin-dependent protein kinase type II subunit alpha (Homo sapiens) (UniProt Q9UQM7); details: at 1 µM
[27] = target: Calcium/calmodulin-dependent protein kinase type II subunit delta (Homo sapiens) (UniProt Q13557); details: at 0.1 µM
[28] = target: Calcium/calmodulin-dependent protein kinase type II subunit delta (Homo sapiens) (UniProt Q13557); details: at 1 µM
[29] = target: Calcium/calmodulin-dependent protein kinase type IV (Homo sapiens) (UniProt Q16566); details: at 0.1 µM
[30] = target: Calcium/calmodulin-dependent protein kinase type IV (Homo sapiens) (UniProt Q16566); details: at 1 µM
[31] = target: Serine/threonine-protein kinase Chk1 (Homo sapiens) (UniProt O14757); details: at 0.1 µM
[32] = target: Serine/threonine-protein kinase Chk1 (Homo sapiens) (UniProt O14757); details: at 1 µM
[33] = target: Serine/threonine-protein kinase Chk2 (Homo sapiens) (UniProt O96017); details: at 0.1 µM
[34] = target: Serine/threonine-protein kinase Chk2 (Homo sapiens) (UniProt O96017); details: at 1 µM
[35] = target: Death-associated protein kinase 1 (Homo sapiens) (UniProt P53355); details: at 0.1 µM
[36] = target: Death-associated protein kinase 1 (Homo sapiens) (UniProt P53355); details: at 1 µM
[37] = target: Serine/threonine-protein kinase DCLK2 (Homo sapiens) (UniProt Q8N568); details: at 0.1 µM
[38] = target: Serine/threonine-protein kinase DCLK2 (Homo sapiens) (UniProt Q8N568); details: at 1 µM
[39] = target: MAP kinase-activated protein kinase 2 (Homo sapiens) (UniProt P49137); details: at 0.1 µM
[40] = target: MAP kinase-activated protein kinase 2 (Homo sapiens) (UniProt P49137); details: at 1 µM
[41] = target: MAP kinase-activated protein kinase 3 (Homo sapiens) (UniProt Q16644); details: at 0.1 µM
[42] = target: MAP kinase-activated protein kinase 3 (Homo sapiens) (UniProt Q16644); details: at 1 µM
[43] = target: Serine/threonine-protein kinase MARK1 (Homo sapiens) (UniProt Q9P0L2); details: at 0.1 µM
[44] = target: Serine/threonine-protein kinase MARK1 (Homo sapiens) (UniProt Q9P0L2); details: at 1 µM
[45] = target: MAP/microtubule affinity-regulating kinase 3 (Homo sapiens) (UniProt P27448); details: at 0.1 µM
[46] = target: MAP/microtubule affinity-regulating kinase 3 (Homo sapiens) (UniProt P27448); details: at 1 µM
[47] = target: MAP/microtubule affinity-regulating kinase 4 (Homo sapiens) (UniProt Q96L34); details: at 0.1 µM
[48] = target: MAP/microtubule affinity-regulating kinase 4 (Homo sapiens) (UniProt Q96L34); details: at 1 µM
[49] = target: Maternal embryonic leucine zipper kinase (Homo sapiens) (UniProt Q14680); details: at 0.1 µM
[50] = target: Maternal embryonic leucine zipper kinase (Homo sapiens) (UniProt Q14680); details: at 1 µM
[51] = target: MAP kinase-interacting serine/threonine-protein kinase 1 (Homo sapiens) (UniProt Q9BUB5); details: at 0.1 µM
[52] = target: MAP kinase-interacting serine/threonine-protein kinase 1 (Homo sapiens) (UniProt Q9BUB5); details: at 1 µM
[53] = target: MAP kinase-interacting serine/threonine-protein kinase 2 (Homo sapiens) (UniProt Q9HBH9); details: at 0.1 µM
[54] = target: MAP kinase-interacting serine/threonine-protein kinase 2 (Homo sapiens) (UniProt Q9HBH9); details: at 1 µM
[55] = target: Serine/threonine-protein kinase MARK2 (Homo sapiens) (UniProt Q7KZI7); details: at 0.1 µM
[56] = target: Serine/threonine-protein kinase MARK2 (Homo sapiens) (UniProt Q7KZI7); details: at 1 µM

Serine/threonine-protein kinase BRSK1 (Homo sapiens), sequence (Q8TDC3 whole entry): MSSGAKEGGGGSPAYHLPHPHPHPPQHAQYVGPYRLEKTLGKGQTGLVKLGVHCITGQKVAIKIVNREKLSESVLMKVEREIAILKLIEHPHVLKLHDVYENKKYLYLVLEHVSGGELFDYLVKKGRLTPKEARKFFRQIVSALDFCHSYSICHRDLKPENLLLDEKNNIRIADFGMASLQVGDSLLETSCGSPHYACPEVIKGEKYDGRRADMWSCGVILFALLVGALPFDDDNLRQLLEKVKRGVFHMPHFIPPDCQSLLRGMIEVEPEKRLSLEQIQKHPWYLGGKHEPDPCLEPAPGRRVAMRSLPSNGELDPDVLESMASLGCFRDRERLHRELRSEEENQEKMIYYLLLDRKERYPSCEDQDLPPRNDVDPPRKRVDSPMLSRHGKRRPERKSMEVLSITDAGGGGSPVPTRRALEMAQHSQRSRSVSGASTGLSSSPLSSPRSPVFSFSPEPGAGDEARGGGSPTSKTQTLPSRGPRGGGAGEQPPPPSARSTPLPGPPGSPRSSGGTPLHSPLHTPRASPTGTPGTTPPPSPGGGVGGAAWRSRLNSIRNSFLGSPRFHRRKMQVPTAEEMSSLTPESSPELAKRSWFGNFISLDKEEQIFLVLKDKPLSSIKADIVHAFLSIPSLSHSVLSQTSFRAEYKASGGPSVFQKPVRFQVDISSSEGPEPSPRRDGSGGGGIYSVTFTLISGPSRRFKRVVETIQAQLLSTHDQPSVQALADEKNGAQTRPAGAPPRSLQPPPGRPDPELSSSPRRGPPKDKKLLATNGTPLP
Serine/threonine-protein kinase MARK2 (Homo sapiens), sequence (Q7KZI7 whole entry): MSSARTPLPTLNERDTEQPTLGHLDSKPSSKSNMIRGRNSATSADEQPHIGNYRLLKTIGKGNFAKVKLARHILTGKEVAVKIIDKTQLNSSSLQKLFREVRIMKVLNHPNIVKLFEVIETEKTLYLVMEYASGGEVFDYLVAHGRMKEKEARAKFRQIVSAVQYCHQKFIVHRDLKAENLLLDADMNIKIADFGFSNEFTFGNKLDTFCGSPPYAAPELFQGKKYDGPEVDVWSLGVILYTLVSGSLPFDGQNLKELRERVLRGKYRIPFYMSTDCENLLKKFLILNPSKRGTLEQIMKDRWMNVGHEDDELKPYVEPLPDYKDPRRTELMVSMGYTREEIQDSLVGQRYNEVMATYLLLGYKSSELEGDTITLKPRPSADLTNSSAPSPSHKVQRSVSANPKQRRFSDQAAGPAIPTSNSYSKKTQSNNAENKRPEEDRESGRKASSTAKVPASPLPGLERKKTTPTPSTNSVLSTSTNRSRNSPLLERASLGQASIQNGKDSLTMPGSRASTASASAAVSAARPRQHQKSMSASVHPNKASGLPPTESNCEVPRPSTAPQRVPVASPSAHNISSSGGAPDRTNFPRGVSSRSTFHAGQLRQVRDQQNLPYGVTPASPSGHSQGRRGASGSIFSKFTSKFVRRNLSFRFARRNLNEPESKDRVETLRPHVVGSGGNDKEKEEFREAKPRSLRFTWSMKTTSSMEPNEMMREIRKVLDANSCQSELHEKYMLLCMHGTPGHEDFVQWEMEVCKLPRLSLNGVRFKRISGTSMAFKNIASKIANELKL
Serine/threonine-protein kinase Chk1 (Homo sapiens), sequence (O14757 whole entry): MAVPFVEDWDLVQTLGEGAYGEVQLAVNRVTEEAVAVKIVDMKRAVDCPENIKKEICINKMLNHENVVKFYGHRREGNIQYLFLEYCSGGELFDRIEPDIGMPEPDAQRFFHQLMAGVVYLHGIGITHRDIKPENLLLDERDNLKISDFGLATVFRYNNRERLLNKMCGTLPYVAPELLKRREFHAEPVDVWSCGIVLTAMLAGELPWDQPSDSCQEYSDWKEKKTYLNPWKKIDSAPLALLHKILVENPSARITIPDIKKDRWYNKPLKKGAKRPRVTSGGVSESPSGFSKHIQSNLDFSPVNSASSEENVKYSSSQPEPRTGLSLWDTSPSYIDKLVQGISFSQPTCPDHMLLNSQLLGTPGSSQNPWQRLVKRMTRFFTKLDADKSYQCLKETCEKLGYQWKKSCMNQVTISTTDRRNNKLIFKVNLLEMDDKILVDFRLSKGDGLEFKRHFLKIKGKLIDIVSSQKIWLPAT
Serine/threonine-protein kinase MARK1 (Homo sapiens), sequence (Q9P0L2 whole entry, looked up): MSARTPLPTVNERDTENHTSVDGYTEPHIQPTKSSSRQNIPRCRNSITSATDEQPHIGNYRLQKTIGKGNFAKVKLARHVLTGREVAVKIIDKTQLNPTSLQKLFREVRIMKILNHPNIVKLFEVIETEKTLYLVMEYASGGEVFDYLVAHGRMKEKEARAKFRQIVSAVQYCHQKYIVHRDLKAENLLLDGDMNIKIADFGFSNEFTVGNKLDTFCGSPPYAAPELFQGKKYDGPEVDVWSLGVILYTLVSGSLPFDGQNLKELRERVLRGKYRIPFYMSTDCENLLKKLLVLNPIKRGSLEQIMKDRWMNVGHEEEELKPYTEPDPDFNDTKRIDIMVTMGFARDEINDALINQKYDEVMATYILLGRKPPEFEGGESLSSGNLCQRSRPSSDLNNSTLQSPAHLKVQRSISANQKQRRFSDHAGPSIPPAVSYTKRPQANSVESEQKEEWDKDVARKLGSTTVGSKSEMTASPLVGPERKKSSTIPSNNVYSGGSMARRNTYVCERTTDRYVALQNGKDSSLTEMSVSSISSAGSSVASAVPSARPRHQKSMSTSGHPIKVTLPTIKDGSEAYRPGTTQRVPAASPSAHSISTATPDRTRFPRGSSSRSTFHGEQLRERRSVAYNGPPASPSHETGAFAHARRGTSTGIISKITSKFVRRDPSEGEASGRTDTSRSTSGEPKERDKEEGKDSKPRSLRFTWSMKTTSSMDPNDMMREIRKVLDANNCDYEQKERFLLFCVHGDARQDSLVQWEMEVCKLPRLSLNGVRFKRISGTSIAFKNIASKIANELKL
5'-AMP-activated protein kinase catalytic subunit alpha-1 (Homo sapiens), sequence (Q13131 whole entry, looked up): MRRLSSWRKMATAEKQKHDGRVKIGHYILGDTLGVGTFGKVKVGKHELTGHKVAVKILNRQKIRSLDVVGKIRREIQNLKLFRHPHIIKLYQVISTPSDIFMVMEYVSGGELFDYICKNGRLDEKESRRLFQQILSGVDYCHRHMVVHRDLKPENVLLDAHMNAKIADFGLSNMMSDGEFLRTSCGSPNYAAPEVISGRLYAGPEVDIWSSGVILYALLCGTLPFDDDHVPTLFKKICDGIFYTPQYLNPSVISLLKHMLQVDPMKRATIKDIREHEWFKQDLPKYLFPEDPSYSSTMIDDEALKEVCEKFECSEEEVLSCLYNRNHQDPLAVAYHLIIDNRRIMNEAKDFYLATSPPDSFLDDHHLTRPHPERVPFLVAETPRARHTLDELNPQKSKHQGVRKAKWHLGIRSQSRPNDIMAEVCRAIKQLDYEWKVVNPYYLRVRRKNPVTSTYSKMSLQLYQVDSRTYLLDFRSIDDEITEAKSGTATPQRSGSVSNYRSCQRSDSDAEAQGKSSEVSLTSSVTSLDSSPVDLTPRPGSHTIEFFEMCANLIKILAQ
Ribosomal protein S6 kinase alpha-3 (Homo sapiens), sequence (P51812 whole entry): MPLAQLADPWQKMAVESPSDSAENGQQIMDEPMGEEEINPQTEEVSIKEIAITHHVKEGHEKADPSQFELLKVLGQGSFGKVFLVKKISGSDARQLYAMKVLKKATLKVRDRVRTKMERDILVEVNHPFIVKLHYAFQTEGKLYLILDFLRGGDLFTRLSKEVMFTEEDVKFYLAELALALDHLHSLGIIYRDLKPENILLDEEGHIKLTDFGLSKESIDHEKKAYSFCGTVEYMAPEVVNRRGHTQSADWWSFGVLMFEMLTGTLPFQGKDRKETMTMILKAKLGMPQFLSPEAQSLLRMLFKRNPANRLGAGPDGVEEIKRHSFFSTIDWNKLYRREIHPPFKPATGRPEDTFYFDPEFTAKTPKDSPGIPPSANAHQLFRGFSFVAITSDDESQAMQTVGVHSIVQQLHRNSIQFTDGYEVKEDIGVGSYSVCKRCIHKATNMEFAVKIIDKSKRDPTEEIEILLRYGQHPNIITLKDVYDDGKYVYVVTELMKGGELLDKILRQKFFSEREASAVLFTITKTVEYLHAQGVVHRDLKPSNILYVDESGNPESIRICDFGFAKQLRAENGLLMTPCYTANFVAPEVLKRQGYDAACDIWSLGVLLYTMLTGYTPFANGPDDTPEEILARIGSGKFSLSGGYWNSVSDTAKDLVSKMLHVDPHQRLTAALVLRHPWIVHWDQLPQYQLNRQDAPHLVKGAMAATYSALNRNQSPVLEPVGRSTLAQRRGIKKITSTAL
Serine/threonine-protein kinase Sgk2 (Homo sapiens), sequence (Q9HBY8 whole entry): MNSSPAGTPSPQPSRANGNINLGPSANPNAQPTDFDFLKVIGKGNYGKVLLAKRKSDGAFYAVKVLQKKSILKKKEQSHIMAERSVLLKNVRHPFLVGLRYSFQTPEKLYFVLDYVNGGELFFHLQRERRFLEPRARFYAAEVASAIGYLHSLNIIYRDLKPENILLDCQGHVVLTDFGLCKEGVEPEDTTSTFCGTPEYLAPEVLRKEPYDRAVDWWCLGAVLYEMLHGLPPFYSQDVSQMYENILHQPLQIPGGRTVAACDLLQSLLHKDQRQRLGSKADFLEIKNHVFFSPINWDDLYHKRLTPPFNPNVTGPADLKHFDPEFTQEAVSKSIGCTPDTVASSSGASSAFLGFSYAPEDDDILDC
Calcium/calmodulin-dependent protein kinase type 1D (Homo sapiens), sequence (Q8IU85 whole entry, looked up): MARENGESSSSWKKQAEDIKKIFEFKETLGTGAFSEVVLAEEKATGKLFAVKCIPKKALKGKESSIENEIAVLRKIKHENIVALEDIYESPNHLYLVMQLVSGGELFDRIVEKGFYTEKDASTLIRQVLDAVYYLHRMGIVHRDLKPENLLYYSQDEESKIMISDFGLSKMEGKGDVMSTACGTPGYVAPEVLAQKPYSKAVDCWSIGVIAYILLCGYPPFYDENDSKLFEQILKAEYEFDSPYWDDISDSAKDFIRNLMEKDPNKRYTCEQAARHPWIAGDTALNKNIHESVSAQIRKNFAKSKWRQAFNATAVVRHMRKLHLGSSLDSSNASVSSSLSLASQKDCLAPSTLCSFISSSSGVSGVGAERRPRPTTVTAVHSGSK

In the case of `CNC(=O)Oc1cc(C)c(/C=C/c2cncc(C(=O)NC)c2)c(C)c1`, the inhibition [1] is reported as 1.05%, the inhibition [2] is reported as 3.39% and the inhibition [3] is reported as 1.4%. The inhibition [4] was 3.44%, the inhibition [5] was 1.15% and the inhibition [6] was 2.66%. The inhibition [7] was 3.01%, the inhibition [8] was 0.19% and the inhibition [9] was 1.73%. It also gave an inhibition [10] of 0.22%, an inhibition [11] of 1.34% and an inhibition [12] of 0.65%. For the same compound, the inhibition [13] was 2.14%, the inhibition [14] was 0.11% and the inhibition [15] was -0.38%. It also gave an inhibition [16] of 2.44%, an inhibition [17] of -1.06% and an inhibition [18] of 4.07%. For the same compound, the inhibition [19] was 2.89%, the inhibition [20] was 12% and the inhibition [21] was 1.79%. It also gave an inhibition [22] of 7.68%, an inhibition [23] of 0.95% and an inhibition [24] of 2.36%. For the same compound, the inhibition [25] was 3.17%, the inhibition [26] was 4.72% and the inhibition [27] was 4.03%. For the same compound, the inhibition [28] was 5.12%, the inhibition [29] was 1.23% and the inhibition [30] was 0.1%. For the same compound, the inhibition [31] was -2.68%, the inhibition [32] was -3.25% and the inhibition [33] was -3.08%. It also gave an inhibition [34] of 0.64%, an inhibition [35] of -4.67% and an inhibition [36] of -3.09%. The inhibition [37] was 1.08%, the inhibition [38] was -1.11% and the inhibition [39] was -2.03%. The inhibition [40] was -2.01%, the inhibition [41] was -3.36% and the inhibition [42] was -4.16%. The inhibition [43] was 1.32%, the inhibition [44] was 0.49% and the inhibition [45] was 3.32%. It also gave an inhibition [46] of 5.19%, an inhibition [47] of 0.21% and an inhibition [48] of 0.46%. For the same compound, the inhibition [49] was 1.41%, the inhibition [50] was 3.48% and the inhibition [51] was 5.31%. For the same compound, the inhibition [52] was 30.7%, the inhibition [53] was 3.17% and the inhibition [54] was 25.1%. It also gave an inhibition [55] of -0.87% and an inhibition [56] of 0.31%.
